Screens from PubChem.
Shown is part of a subset that was picked to be rich in hits.
GC-B act – GC-B (human) receptor activation | P20594 | HEK293-GC-B cells, CNP EC30, cGMP TR-FRET; 0% at EC30 CNP, 100% saturating CNP | activation, % at 10 µM | 370,000 compounds, 0.11% hits | AID 1920062;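 active = activation at 10 µM reaching about 35% in either raw or pattern-adjusted values, limit read from the data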
NPR1 activator – GC-A (human) enzyme activation; P16066; HEK293 GC-A cells, cGMP TR-FRET, EC30 ANP; 0% at EC30 ANP, 100% saturating ANP; activation, % at 10 µM; 370,000 compounds, 0.14% hits; AID 1671463; in the data active = activation above about 40%
Target sequence (P16066 whole entry, looked up): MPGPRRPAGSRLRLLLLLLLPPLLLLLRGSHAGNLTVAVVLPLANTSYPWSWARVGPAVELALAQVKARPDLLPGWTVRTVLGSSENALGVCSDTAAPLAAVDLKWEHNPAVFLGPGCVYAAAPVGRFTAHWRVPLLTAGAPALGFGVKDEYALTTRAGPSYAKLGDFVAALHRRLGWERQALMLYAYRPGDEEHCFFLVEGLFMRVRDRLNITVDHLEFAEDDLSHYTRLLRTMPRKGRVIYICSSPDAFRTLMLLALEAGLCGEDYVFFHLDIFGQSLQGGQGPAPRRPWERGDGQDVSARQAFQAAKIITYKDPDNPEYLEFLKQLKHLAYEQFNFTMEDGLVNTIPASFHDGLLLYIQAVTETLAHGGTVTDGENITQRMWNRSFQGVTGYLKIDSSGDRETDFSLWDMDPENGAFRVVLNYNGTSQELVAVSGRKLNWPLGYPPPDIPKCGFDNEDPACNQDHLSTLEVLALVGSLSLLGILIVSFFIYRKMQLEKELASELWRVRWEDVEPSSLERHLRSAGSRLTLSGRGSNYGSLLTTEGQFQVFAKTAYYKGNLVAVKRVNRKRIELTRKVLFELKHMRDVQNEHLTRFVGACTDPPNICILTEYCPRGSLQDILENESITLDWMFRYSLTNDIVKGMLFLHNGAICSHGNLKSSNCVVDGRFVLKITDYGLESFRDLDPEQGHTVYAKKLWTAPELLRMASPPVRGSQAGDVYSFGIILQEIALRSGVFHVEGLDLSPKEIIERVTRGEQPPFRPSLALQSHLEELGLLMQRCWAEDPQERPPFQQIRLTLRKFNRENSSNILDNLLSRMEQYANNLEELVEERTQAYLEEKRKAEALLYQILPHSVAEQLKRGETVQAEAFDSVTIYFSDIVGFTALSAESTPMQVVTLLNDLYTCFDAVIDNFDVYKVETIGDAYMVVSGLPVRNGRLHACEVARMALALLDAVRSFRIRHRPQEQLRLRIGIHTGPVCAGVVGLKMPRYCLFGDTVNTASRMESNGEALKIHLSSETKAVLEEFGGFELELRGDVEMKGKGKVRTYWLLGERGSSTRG
ALR inh – human ALR oxidase inhibition via reduced H2O2; P55789; purified ALR, DTT oxidation, H2O2 HRP-luminol luminescence; inhibition, % (no concentration beside the values); 290,000 compounds, 3.8% hits;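 active = mean replicate inhibition above about 79%, with every replicate also reaching it, limit read from the data; inconclusive = only one of the two criteria met; inactive = mean below limit and not every replicate reaching it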
HDAC3 inhib – blocks human histone deacetylase 3; recombinant HDAC3, fluorogenic peptide/trypsin coupled, fluorescence; inhibition, % at 8.3 µM; 320,000 compounds, 0.15% hits; AID 2718; in the data active = inhibition above about 26%, passing the limit was not always enough; inconclusive = no clear call, values can overlap the other calls
A number is an active result; n = inactive; u = inconclusive; x = no result given.

SMILES | GC-B act | NPR1 activator | ALR inh | HDAC3 inhib
CCCCn1c(NC(C)CC)nc2c1c(=O)[nH]c(=O)n2C (stereo not given) | n | n | 92.2 | n
Cc1ccc(NC2CCCN(C(=O)c3nonc3C)C2)cc1C (stereo not given) | n | n | x | x
CN(CCCNC(=O)c1cccc(N2CCCC2=O)c1)c1ccccc1 | n | n | 98.4 | n
C[C@H](O)[C@@H]1C(=O)N2CCc3c([nH]c4cccc(-c5ccccc5)c34)[C@@H]2C[C@@H]1N(C)C(=O)c1ccco1 | n | n | x | x
Oc1ccc(Br)cc1C=Nc1ccc(Cl)cc1 | n | n | n | n
C=CCN=C1NC(c2ccccc2C(F)(F)F)C(C(=O)OC)=C(C)N1Cc1cccc(C(F)(F)F)c1 (stereo not given) | n | n | x | x
O=c1nccc(SCc2ccc(Cl)cc2Cl)[nH]1 | n | n | 99 | u
Cc1cnc(=O)[nH]c1SCC(=O)Nc1nccs1 | n | n | 97 | n
CC(C)Cn1c(N)c(C(=O)COC(=O)c2cc(S(=O)(=O)N3CCOCC3)ccc2Br)c(=O)n(C)c1=O | n | n | x | 34
Cc1cc(C)nc(NC(=O)c2ccc(COc3ccccc3Cl)cc2)c1 | n | n | 97 | n
Oc1ccc2c(c1)oc1cc(O)ccc12 | n | n | 99 | n
COc1ccc(/C=N/NC(=O)C(=O)N2CCCCCC2)cc1O | n | n | 83 | n
COC(=O)C1=C(C)N(Cc2ccc(Br)cc2)C(=S)NC1c1cccc(F)c1 (stereo not given) | n | n | x | x
Cc1oc(-c2ccccc2F)nc1CS(=O)CC(=O)NCc1ccc(Cl)cc1 (stereo not given) | n | n | n | n
COc1ccccc1OCC(=O)Sc1ccc(C)cc1 | n | n | 98.0 | n
OCCN(CCO)CC(O)CN(c1ccccc1)c1ccccc1 (stereo not given) | n | n | 99 | n
N#Cc1c(NC(=O)CSc2nnc(-c3ccco3)n2-c2ccccc2)sc2c1CCC2 | n | n | n | n
N#Cc1c(N)n(Cc2ccccc2)c(=O)c2cc([N+](=O)[O-])ccc12 | n | 47 | n | n
CN(CCOc1ccccc1)CC(O)COc1ccccc1 (stereo not given) | n | n | n | n
Cc1ccc(CNc2ncc(-c3ccccc3)n2C)o1 | n | n | 98 | n
CC(=O)Nc1ccc(N2C(=O)CSC2c2ccccc2[N+](=O)[O-])cc1 (stereo not given) | n | n | 97.6 | n
O=C(NC1CCC(O)CC1)c1ccc(-c2ccc(Cl)cc2)o1 (stereo not given) | n | n | n | n
COc1ccccc1CN1CC(C(=O)N2CCC(C(=O)c3ccccc3)CC2)CCC1=O (stereo not given) | n | n | n | n
COCCN(C(=O)COC(=O)C12CC3CC(CC(C3)C1)C2)c1c(N)n(Cc2ccccc2)c(=O)[nH]c1=O | n | n | x | x
Cn1c(CSCc2ccc(Cl)c(Cl)c2)n[nH]c1=S | n | n | 90 | n
SMILES | GC-B act | NPR1 activator | ALR inh | HDAC3 inhib
COc1ccccc1NS(=O)(=O)c1cccc(NC(=O)CCNC(=O)c2ccccc2OC)c1 | n | n | x | n
CCc1nnc(NS(=O)(=O)c2ccc(NC(=S)NC(=O)c3ccccc3)cc2)s1 | n | n | 96 | n
Cc1ccc(-c2sc(-c3cccnc3)nc2CC(=O)O)cc1 | n | n | 99 | n
CC[C@@H](C)[C@H](NC(=O)Cc1c(C)c2cc3c(C)coc3c(C)c2oc1=O)C(=O)O | n | n | 98 | n
O=C(NC(=S)Nc1nc2c(s1)CCCC2)c1ccccc1 | n | n | x | n
CC(=O)Nc1nc(C)c(-c2csc(Nc3ccc(O)cc3)n2)s1 | x | x | 99 | n
Cc1ccc2[nH]c(C)c(/C=C/c3cc[n+](C)cc3)c2c1 | n | n | 99 | n
O=C(NCC(c1cccnc1)N1CCOCC1)c1ccco1 (stereo not given) | n | n | n | n
O=S(=O)(Nc1ccccc1F)c1ccc(Cl)nc1 | n | n | x | x
CC(=O)c1ccc(OC(=O)c2ccc(Br)o2)cc1 | n | n | n | 67
CC1=C(C/C=C(\C)CCC[C@H](C)CCC[C@H](C)CCCC(C)C)C(=O)c2ccccc2C1=O | n | n | x | n
Cc1ccc(CSC2=NCCN2C(=O)c2ccco2)cc1 | n | n | 95 | n
CC(=O)NC(c1ccccc1)c1nc(-c2cccs2)cs1 (stereo not given) | n | n | x | x
